AID504770: growth inhibitors of E. coli YBA685 in a screen for V. cholerae RctB (chromosome II replication) inhibitors; E. coli YBA685 rctB-dependent plasmid, OD600 growth, 3 h; stronger effect = lower value; z-score (concentration not given with the values); actives 0.27% (n = 130,000); in the data active = z-score below about -2, passing the limit was not always enough
Mtb MenB inh: blocks the Mycobacterium tuberculosis MenB enzyme; P9WNP5; MenB enzyme assay, absorbance read-out; inhibition, % (no concentration beside the values); actives 0.43% (n = 100,000); in the data active = inhibition above about 21%, passing the limit was not always enough
Target sequence (P9WNP5 whole entry, looked up): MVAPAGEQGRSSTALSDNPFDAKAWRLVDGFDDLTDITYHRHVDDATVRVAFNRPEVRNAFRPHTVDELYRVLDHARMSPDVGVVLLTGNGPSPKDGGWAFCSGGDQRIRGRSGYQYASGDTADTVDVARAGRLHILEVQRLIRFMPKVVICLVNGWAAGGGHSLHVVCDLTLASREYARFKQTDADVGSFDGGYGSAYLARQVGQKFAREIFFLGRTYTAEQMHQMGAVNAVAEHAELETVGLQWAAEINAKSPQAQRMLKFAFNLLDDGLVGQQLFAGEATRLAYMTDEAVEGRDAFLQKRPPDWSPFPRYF
Mtb MbtI inh: inhibitors of Mycobacterium tuberculosis siderophore enzyme MbtI; P9WFX0; purified MbtI enzyme, fluorescence intensity read-out; inhibition, % (test concentration not listed); actives 0.89% (n = 100,000); AID 493033; in the data active = inhibition mostly above about 56%, no sharp cut-off; inactive = mostly below about 77%
PV pol inh: poliovirus RNA polymerase inhibition; P03300; poliovirus polymerase elongation, fluorescence polarization; stronger effect = lower value; % elongation, % (compound at 16.7 µg/mL); actives 0.66% (n = 150,000); AID 588519; in the data active = % elongation below about 90%
Large screens that a line does not name were inactive; ! = a repeat was not active. Shown are actives, neighbours in structure and some others; about 1.4% of the full set was active somewhere.

c1ccc(CCn2nnnc2C(c2cccnc2)N2CCCCC2)cc1 (stereo not given)	none
CCCCNC(=O)CCC(=O)NNc1nc2ccccc2c2nc(-c3ccccc3)nn12	none (no result: AID504770, Mtb MenB inh, Mtb MbtI inh)
COc1ccccc1S(=O)(=O)N(C)Cc1ccccc1	none
CCOC(=O)N1CCc2c(sc(NC(=O)/C=C/c3ccccc3)c2C#N)C1	none (no result: Mtb MenB inh, Mtb MbtI inh, PV pol inh)
CCN(CC)C(=O)CSc1n[nH]c(=S)s1	Mtb MbtI inh 91.2
CCCn1c(SCC(=O)c2cccs2)n[nH]c1=O	Mtb MbtI inh 64.2 (no result: PV pol inh)
N=C(N)SCC(=O)Nc1ccccc1	Mtb MenB inh 22.7
CCC(C)SCC(=O)N1CCC(C)CC1 (stereo not given)	none (no result: Mtb MenB inh)
O=C(Nc1ccccc1)c1cc(Br)cc2c1OCC2	none (no result: Mtb MenB inh, Mtb MbtI inh, PV pol inh)
NC(=O)CSc1nnc(COc2ccccc2Cl)n1C1CC1	none (no result: PV pol inh)
CC(C)(Oc1ccccc1OC(=O)c1ccccc1)C(=O)CBr	Mtb MbtI inh 62 (no result: Mtb MenB inh)
CSc1cccc(NC(=S)N(C)C)c1	Mtb MbtI inh 73.7
Cc1csc(C(C#N)C(=O)CSc2nc3cc(Cl)ccc3s2)n1 (stereo not given)	none
CC(C)Cc1ccc([C@H](C)C(=O)O)cc1	none (no result: AID504770, Mtb MbtI inh)
COc1ccc(/C=C(\C#N)C(N)=S)cc1	none
CC(C)c1ccc(NC(=O)CN(C)S(=O)(=O)c2cnc[nH]2)cc1	none
O=C1NC(=S)S/C1=C\c1ccccc1C(F)(F)F	none (no result: Mtb MenB inh, Mtb MbtI inh, PV pol inh)
Cc1ccccc1Nc1nc(N)nc(COC(=O)CC2Sc3ccccc3NC2=O)n1 (stereo not given)	none
COC(=O)/C=C/S(=O)(=O)c1ccc(NC(C)=O)cc1	Mtb MbtI inh 67
CCOc1cccc(/C=N/n2c(-c3ccc(Cl)cc3)n[nH]c2=S)c1O	Mtb MbtI inh 79, PV pol inh 85
CCOc1ccc(C(=O)N2CCC(C(=O)OC)CC2)cc1	none
Cc1cccc(-n2ncc(C(=O)N3CCCC3)c2C2CCNCC2)c1	none
CCCNC(=O)CSc1nnc(C)o1	none
O=c1[nH][nH]c(=S)n1C1CCCCC1	Mtb MbtI inh 56.9
CCS(=O)(=O)N1CCc2cc(C(=O)Cn3ncc(Cl)c(Cl)c3=O)ccc21	none
COc1ccccc1NC(=O)CSC(=O)c1ccccc1	Mtb MbtI inh 87 (no result: Mtb MenB inh)
CSc1nc(NC(N)=S)nc(NC(C)C)n1	Mtb MbtI inh 87.0
CC(C)(C)OC(=O)CSc1nc2ccccc2o1	none
CN(C)c1ccc(C(=C2C=CC(=[N+](C)C)C=C2)c2ccc(N(C)C)cc2)cc1	none
S=c1[nH]ncn1/N=C/c1ccccc1	Mtb MbtI inh 86.1
Cn1c(Cc2ccccc2)n[nH]c1=S	none
CCOC(=O)c1ccc(C(=S)N2CCCC2)cc1	Mtb MbtI inh 77, PV pol inh 69
Nc1ccc(Oc2ccccc2)cc1	none
CCN(CC)/N=N/c1[nH]nc2nc(C)cc(C)c12	AID504770 -7.5 (no result: Mtb MbtI inh)
COC(=O)C1=C(C)NC(C)=C(C(=O)OC)C1c1ccccc1	none (no result: Mtb MenB inh, Mtb MbtI inh, PV pol inh)
Cc1ccccc1-c1ocnc1C(=O)Nc1cccnc1	Mtb MenB inh 30
COc1ccc(OCCSc2nc(C)cc(=O)[nH]2)cc1	Mtb MenB inh 51.0
N#CCOC(=O)c1nc(-c2ccccc2)n(-c2ccccc2)n1	PV pol inh 83
CCOC(=O)C(C#N)=c1sc(=C(C#N)C(=O)OCC)s1	Mtb MbtI inh 76, PV pol inh 88
O=C1N=c2ccccc2=C1c1c(O)n(-c2cccc(F)c2)[nH]c1=O	Mtb MbtI inh 88.0
O=C(O)CC(CP(c1ccccc1)c1ccccc1)C(=O)O (stereo not given)	none
CCOC(=O)Cc1csc2nc3sc4c(c3c(=O)n12)CCCC4	none
CCOC(=O)Oc1cc2oc(=O)sc2cc1Cl	none
NCCn1ccc2ccccc21	none
NCCS	Mtb MbtI inh 51
CCOC(=O)N1CCN(C(=O)CSc2nc3ccccc3s2)CC1	none (no result: Mtb MenB inh, Mtb MbtI inh, PV pol inh)
S=c1[nH]nc(COc2ccccc2Cl)n1C1CC1	Mtb MbtI inh 83.8 (no result: PV pol inh)
Cc1cc(Cl)ccc1OCC(=O)Nc1sc2c(c1C#N)CCC2	PV pol inh 80 (no result: Mtb MbtI inh)
CC1CCN(S(=O)(=O)c2ccc(C(=O)NCc3ccco3)cc2)CC1	PV pol inh 89 (no result: Mtb MbtI inh)
O=C(COC(=O)C1(c2ccccc2F)CCCC1)c1cccs1	none (no result: Mtb MenB inh)
Cc1nc2c3ccccc3nc(NNC(=O)CCC(=O)N3CCN(c4ccc(F)cc4)CC3)n2n1	none (no result: AID504770, Mtb MenB inh, Mtb MbtI inh)
O=C(O)c1c(CN2CCN(c3ccccc3)CC2)c(O)c2ccccc2c1O	PV pol inh 86
CCN(CC)c1c(S(=O)(=O)c2ccccc2)cnc2cc(OC)c(OC)cc12	none
OCCNc1nc2ccccc2n1CN1CCN(c2ccccc2F)CC1	none
CCSc1nsc(NC(=O)Nc2cccc(F)c2)n1	AID504770 -2.8
Cn1cccc1/C=C1\SC(=S)NC1=O	none
Cc1ccc(-c2csc3nc(CNCCN(C)C)[nH]c(=O)c23)cc1	none
O=C(O)CSCC(=O)Nc1ccc(Cl)cc1	none
Cc1ccc(-n2c(C)nc3c(cnn3-c3ccccc3)c2=O)cc1	PV pol inh 82.0 (no result: AID504770, Mtb MenB inh, Mtb MbtI inh)
NNc1nc2ccccc2[nH]c1=S	AID504770 -3.2
O=C(NCCOc1ccccc1Cc1ccccc1)c1cccnc1	none (no result: Mtb MenB inh, PV pol inh)
CCOc1ccc(NS(=O)(=O)c2cccc(C(=O)Nc3nnc(C4CC4)s3)c2)cc1	none
CCN(CC)CCC(=O)c1ccc(OC(C)C)cc1	Mtb MbtI inh 65.5
O=S(=O)(c1cccc(Cl)c1Cl)N1CCOCC1	Mtb MenB inh 32.7
CN(C(=O)c1noc2c1CCCC2)c1ccccc1Cl	none
CCC(C)c1ccccc1NC(=O)CNc1ccc(F)cc1 (stereo not given)	none (no result: Mtb MenB inh)
O=C1C=CC(=O)N1c1ccc(N2CCOCC2)cc1	Mtb MbtI inh 93.3
Cc1cccc(-n2c(-c3ccco3)nc3ccccc3c2=O)c1	Mtb MbtI inh 59
COc1ccc2c(c1)C(C(C#N)C#N)C(C#N)=C(N)O2 (stereo not given)	AID504770 -2.4 (no result: Mtb MenB inh, Mtb MbtI inh, PV pol inh)
CC(C)(C)c1ccc(C(=O)Nc2ccc(-c3nc4ccccc4o3)c(O)c2)cc1	PV pol inh -10 (no result: AID504770, Mtb MenB inh, Mtb MbtI inh)
CCCCOC(=O)Sc1nc2ccccc2o1	Mtb MbtI inh 91
CCOC(=O)c1ccc(N=C=S)cc1	AID504770 -2.2
O=C(O)CSC1=NCCCN1	none
CCn1c(=O)n(CC)c2cc(N3CCCC3)c(NC(=O)Cc3ccccc3)cc21	none
CC(NC(CC(=O)c1ccc(F)cc1)C(=O)O)c1ccccc1 (stereo not given)	Mtb MenB inh 83 (no result: Mtb MbtI inh)
COC(=O)C1=C(C)NC(C)=C(C(=O)OC)C1c1ccccc1[N+](=O)[O-]	Mtb MbtI inh 79.2!
Cc1c(C)c2c(=O)n(-c3ccccc3)[nH]c2[nH]c1=O	Mtb MbtI inh 65.8 (no result: Mtb MenB inh, PV pol inh)
O=c1c2ccccc2nnn1CSC(=S)N1CCCC1	none
Cc1sc2nc(-c3ccccc3O)[nH]c(=O)c2c1C	PV pol inh 75 (no result: Mtb MbtI inh)
CCOc1ccc(C(=S)N2CCCC2)cc1	none
CC(C)(C)c1cc(O)c(O)c(Br)c1	Mtb MbtI inh 101
